Format in all cases: functional
For assay [1], the system named is Plasmodium falciparum. The assay is described as follows: GSK_TCMDC: Inhibition of Plasmodium falciparum 3D7 in whole red blood cells, using parasite LDH activity as an index of growth. Test compounds present at 2uM.
In assay [2] the test system is Plasmodium falciparum. The assay is described as follows: GSK_TCMDC: Inhibition of Plasmodium falciparum Dd2 in whole red blood cells, using parasite LDH activity as an index of growth. Test compounds present at 2uM.
In a further assay the test system is HepG2. The assay is described as follows: GSK_TCMDC: Percent inhibition of human HepG2 cell line. Test compounds present at 10uM.

Regarding `O=C(Nc1ccc(CC(=O)N2CCc3cc(Cl)c(N4CCN(C/C=C/c5ccccc5)CC4)cc32)cc1)Nc1cccc([N+](=O)[O-])c1`, the Inhibition – broadly, the drop in the measured response relative to a control, in per cent – with Plasmodium falciparum [1] was determined as 95%; in the assay on Plasmodium falciparum [2], 27%; with HepG2, 0%.

Regarding `Cc1ccc(Nc2nc(N/N=C/c3cccc([N+](=O)[O-])c3)nc(Nc3ccccc3)n2)c(C)c1`, the Inhibition in the assay with Plasmodium falciparum [1] came to 91%; with Plasmodium falciparum [2], 97%; with HepG2 it was 9%.

Take `Cc1c(C(=O)N2CCc3cc4nccc(N5CCN6CCC[C@H]6C5)c4cc32)cnn1-c1ccc(C#N)cc1.Cl`: the Inhibition in the assay with Plasmodium falciparum [1] was found to be 90%; in the assay on Plasmodium falciparum [2], 27%; with HepG2 it was 0%.

On to `CCNC(=O)c1cc(S(=O)(=O)N2CCN(c3ccccn3)CC2)cs1`, for which the values for the Inhibition in the assay with Plasmodium falciparum [1], in the assay with Plasmodium falciparum [2] and in the assay on HepG2 were 97%, 94% and 7%, respectively.

Regarding `COc1ccc(-c2cn3c(C(=O)Nc4ccccc4Cl)c(-c4ccccc4)c4c3n2CCCC4)cc1`, the values for the Inhibition with Plasmodium falciparum [1], in the assay with Plasmodium falciparum [2] and in the assay with HepG2 were 100%, 1% and 7%, respectively.

Consider `Cc1[nH]c(C)c(-c2ccc(Br)cc2)c(=O)c1Cl`, for which the Inhibition is reported as 94% with Plasmodium falciparum [1], 77% in the assay with Plasmodium falciparum [2] and 22% in the assay with HepG2.

Take `NCCCN(Cc1ccc(Cl)c(Cl)c1)C(=O)Nc1ccc(Cl)c(Cl)c1`: the Inhibition in the assay with Plasmodium falciparum [1] is recorded as 93%; with Plasmodium falciparum [2], 41%; with HepG2, 100%.

With `CCC[C@@H](C(=O)NCCc1cccc(OC)c1)N1C(=O)c2c(ccc(OC)c2OC)C1C(=O)Nc1c(C)cccc1C` (stereo not given in full), the results for the Inhibition in the assay on Plasmodium falciparum [1], in the assay with Plasmodium falciparum [2] and with HepG2 were 94%, 32% and 6%, respectively.

For `CC(Cc1ccc(OCC(=O)NCC2CCN(CCc3cccc(Cl)c3)CC2)cc1)NCCc1cccc(Cl)c1.Cl` (stereo not given), the Inhibition in the assay with Plasmodium falciparum [1] is 96%; in the assay on Plasmodium falciparum [2], 85%; with HepG2 it was 100%.

With `Cc1ccc2nc3c(cc(C(=O)NCCc4ccccc4)c(=N)n3CCCOC(C)C)c(=O)n2c1`, the Inhibition is given as 96% with Plasmodium falciparum [1], 12% in the assay with Plasmodium falciparum [2] and 15% with HepG2.

For the compound `CCN(CC)CCN(Cc1ccc(-c2ccc(Br)cc2)cc1)C(=O)Cn1c(CCc2cccc(F)c2F)nc(=O)c2ccccc21.O=C(O)C(O)C(O)C(=O)O`, the Inhibition with Plasmodium falciparum [1] is on record as 98%; in the assay with Plasmodium falciparum [2] it was 74%; with HepG2 it was 37%.

Turning to `COc1cc(Cc2cnc(N)nc2N)cc(OC(C)C)c1OC`, the Inhibition in the assay on Plasmodium falciparum [1] turned out to be 91%; in the assay on Plasmodium falciparum [2] it was 15%; in the assay with HepG2, 10%.

Turning to `CN(C)CCCNc1nccc(N(C)c2ccc(NC(=O)Nc3cc(C(F)(F)F)ccc3F)cc2)n1.O=C(O)C(F)(F)F`, the figures for the Inhibition with Plasmodium falciparum [1], in the assay with Plasmodium falciparum [2] and with HepG2 were 93%, 25% and 97%, respectively.

As to `CN(C)CCN(Cc1ccccc1-c1ccc(CNCCc2ccccc2)cc1)C(=O)c1ccccc1.O=C(O)C(F)(F)F`, the figures for the Inhibition with Plasmodium falciparum [1], with Plasmodium falciparum [2] and in the assay with HepG2 were 95%, 97% and 81%, respectively.

Regarding `CN(C)CCOc1cc(NC(=O)Nc2cccc3c(-c4ccncc4)cccc23)ccc1I.Cl`, the figures for the Inhibition in the assay on Plasmodium falciparum [1], in the assay with Plasmodium falciparum [2] and with HepG2 were 100%, 28% and 20%, respectively.

With `Cc1ccccc1C1CCN(C2CCC(NC(=O)/C=C/c3ccccc3C(F)(F)F)CC2)CC1` (stereo not given), the results for the Inhibition in the assay with Plasmodium falciparum [1], in the assay on Plasmodium falciparum [2] and in the assay on HepG2 were 83%, 6% and 63%, respectively.

With `COc1cccc(C(=O)Nc2ccc(-c3nc4ccccc4[nH]3)cc2)c1`, the Inhibition was 95% in the assay with Plasmodium falciparum [1], 19% in the assay with Plasmodium falciparum [2] and 28% with HepG2.

With `COC(=O)c1cccc(NC(=O)NCCNc2ccnc(Nc3ccc(F)cc3)n2)c1`, the Inhibition stood at 93% with Plasmodium falciparum [1], 5% in the assay on Plasmodium falciparum [2] and 10% in the assay with HepG2.

`O=C(Nc1ccc(Cl)cc1)Nc1ccc2c(c1)N1CCN=C1S2`: the Inhibition stood at 99% in the assay on Plasmodium falciparum [1], 100% in the assay with Plasmodium falciparum [2] and 15% in the assay on HepG2.

In the case of `O=C(Nc1ccc(N2CCN(Cc3c[nH]c4cc(F)ccc34)CC2)cc1)c1ccccc1-c1ccc(C(F)(F)F)cc1`, the Inhibition is 85% with Plasmodium falciparum [1], 7% in the assay with Plasmodium falciparum [2] and 20% with HepG2.

For the compound `COc1ccc(-c2ccccc2OCCCNc2nc(NCCc3ccc(O)cc3)nc(N3CCNCC3)n2)cc1.O=C(O)C(F)(F)F`, the Inhibition in the assay with Plasmodium falciparum [1] was 99%; in the assay with Plasmodium falciparum [2], 3%; with HepG2 it was 36%.

Take `N=C(/N=C(/NCCCCCCN/C(=N\C(=N)Nc1ccc(Cl)cc1)N1CCCCC1)N1CCCCC1)Nc1ccc(Cl)cc1`: the Inhibition with Plasmodium falciparum [1] turned out to be 100%; in the assay on Plasmodium falciparum [2], 98%; in the assay with HepG2 it was 0%.

Consider `O=C(CN1CCN(C(=O)c2ccco2)CC1)Nc1ccc(Br)cc1Cl`, for which the results for the Inhibition with Plasmodium falciparum [1], in the assay with Plasmodium falciparum [2] and with HepG2 were 88%, 79% and 10%, respectively.

Consider `COc1ccc(-c2ccc(S(=O)(=O)Nc3cc4c(cc3OC(C)C)CCNCC4)cc2)cc1.Cl`, for which the Inhibition in the assay on Plasmodium falciparum [1] amounted to 86%; in the assay on Plasmodium falciparum [2], 0%; with HepG2, 16%.

Regarding `O=S(=O)(c1cc2ccccc2s1)N(CCC(O)(C(F)(F)F)C(F)(F)F)Cc1cccc(O)c1`, the Inhibition was found to be 100% in the assay with Plasmodium falciparum [1], 99% with Plasmodium falciparum [2] and 0% in the assay on HepG2.

On to `O=S(=O)(Nc1ccc(CCN2CCC(N3CCCCC3)CC2)cc1)c1ccc(Cl)cc1`, for which the Inhibition stood at 100% with Plasmodium falciparum [1], 18% in the assay on Plasmodium falciparum [2] and 23% in the assay with HepG2.

Turning to `CC(C)Cc1cnc2nc(N)nc(N)c2c1.Cl`, the Inhibition with Plasmodium falciparum [1] is 98%; in the assay with Plasmodium falciparum [2], 0%; with HepG2 it was 66%.

On to `Cc1cccc2nc(-c3cccc(-c4ccc(NC(=O)Cc5ccc[n+]([O-])c5)cc4)c3)[nH]c12`, for which the values for the Inhibition with Plasmodium falciparum [1], with Plasmodium falciparum [2] and in the assay with HepG2 were 99%, 87% and 11%, respectively.

As to `COc1cccc(C(=O)N2CCOC(CCN3CCC(c4ccccc4)CC3)(c3ccc(Cl)c(Cl)c3)C2)c1` (stereo not given), the Inhibition in the assay with Plasmodium falciparum [1] came to 87%; in the assay with Plasmodium falciparum [2] it was 63%; in the assay on HepG2 it was 38%.

Regarding `O=C(NC1CCN(CCC[C@]2(c3ccc(Cl)c(Cl)c3)CCCN(C(=O)c3ccccc3)C2)CC1)c1ccc(Cl)cc1`, the Inhibition came out at 95% in the assay with Plasmodium falciparum [1], 4% with Plasmodium falciparum [2] and 56% in the assay with HepG2.

The values are drawn from ChEMBL document CHEMBL1157539, “Thousands of chemical starting points for antimalarial lead identification” (Nature, 2010).
